For test [1], the system named is TRPC4 beta (transient receptor potential cation channel C4), mouse. The experiment in a line: activators of mouse TRPC4 channel, confirmation, cell-based, Fluo4 calcium, HEK293 TRPC4beta/mu-opioid, duplicates, 10 µM (AID 2426;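 active means fluorescence ratio normalized to control raised more than 50% in primary screen plus both repeat runs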;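 further: percent rise of integrated ratio over buffer wells lacking compound which define 0%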). Conditions: Fluo4 calcium fluorescence, at 10 µM; hits give high values.
Test [2] has as its system transient receptor potential cation channel C4 beta (TRPC4), mouse. The test is described as follows: activators of mouse TRPC4 channel, confirmation, cell-based, second round, Fluo4, HEK293 TRPC4beta/mu-opioid, 1 µM (AID 2461;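 active means primary screen active and over 50% activation in each of two duplicate runs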;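 on activation: 0% = wells without test compound as baseline of integrated fluorescence ratio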). Conditions: Fluo4 calcium fluorescence, at 1 µM; hits give high values.
In test [3] the test system is TRPC4 (transient receptor potential cation channel C4 beta), mouse. The test is described as follows: positive allosteric modulators of mouse TRPC4, confirmation, cell-based, second round, Fluo-4, HEK293 TRPC4beta/mu-opioid, 1 µM (AID 2554;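 active means primary screen hit whose fluorescence ratio, in both repeats, exceeds the weak agonist control mean by 3 SD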). To be noted: DAMGO EC20, Fluo-4 calcium flux, at 1 µM; hits give high values.
Test [4] relates to TRPC4 beta (transient receptor potential cation channel C4), mouse. The experiment in a line: positive allosteric modulators of mouse TRPC4, confirmation, cell-based, Fluo-4, HEK293 TRPC4beta/mu-opioid (AID 2555;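 active means primary screen hit whose calcium fluorescence ratio, in both repeats, exceeds the weak agonist control mean by 3 SD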). To be noted: DAMGO EC20, Fluo-4 calcium flux, at 10 µM; hits give high values.
Test [5] addresses Short transient receptor potential channel 4 (Mus musculus) (UniProt Q9QUQ5). The test is described as follows: inhibitors of mouse TRPC4 channel, confirmation, cell-based, Fluo4, HEK293 TRPC4beta/mu-opioid (AID 2636;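 active means calcium signal cut by more than 3 SD below the full-agonist control yet still positive, in both repeats and the earlier primary screen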). Conditions: DAMGO, Fluo4 calcium flux, at 10 µM; hits give high values.
Test [6] shares this target. The test is described as follows: inhibitors of mouse TRPC4 channel, confirmation, cell-based, second round, Fluo4, HEK293 TRPC4beta/mu-opioid, 1 µM (AID 2637;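 active means calcium signal ratio cut to more than 3 SD under the fully stimulated control mean yet still positive, in both repeats and the primary screen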). Conditions: Fluo4 calcium flux, DAMGO, at 1 µM; hits give high values.
The target is the same in test [7]. The experiment in a line: TRPC4 positive allosteric modulators, dose response, cell-based, HEK293 TRPC4/mu-opioid, Fluo-4 calcium, EC20 DAMGO (AID 434941;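 active means earlier screen potentiator hit that boosts the TRPC4 ion channel at some dose, with a dose response; inactive means no potentiation, no dose response, or not a prior hit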;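 further: calcium entry triggered by an EC20 dose of DAMGO at the co-expressed mu-opioid receptor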).
For test [8] the target is unchanged. The experiment in a line: mouse TRPC4 channel inhibitors, dose response, cell-based, HEK293 TRPC4/mu-opioid, Fluo-4 calcium (AID 434942;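 active means primary screen inhibitor hit that blocks the TRPC4 channel at some tested dose, yielding a dose curve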).
The target of test [9] is Short transient receptor potential channel 6 (Mus musculus) (UniProt Q61143). The test is described as follows: inhibition of mouse TRPC6 channel, confirmation, selectivity assay for TRPC4 inhibitor project, cell-based, HEK293, membrane potential dye, duplicate (AID 434948;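 active means active in primary screen and both duplicates, each dropping signal beyond three positive-control SD with fluorescence still positive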). Conditions: HEK293 TRPC6, membrane potential dye fluorescence, at 10 µM, stimulated with maximal-effect acetylcholine; hits give high values.

Test [10] has the same target. The experiment in a line: activation of mouse TRPC6 channel, confirmation, selectivity assay for TRPC4 activator project, cell-based, HEK293, membrane potential dye, duplicate (AID 434950;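 active means membrane potential signal rise above negative control mean plus 3 SD in both duplicates, also active in the earlier TRPC4 screen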;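 on activation: 0% = buffer only wells and 100% = acetylcholine maximal-effect wells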). To be noted: HEK293 TRPC6, membrane potential fluorescence, at 10 µM; hits give high values.
Test [11] has the same target. The experiment in a line: TRPC6 potentiation by TRPC4 potentiator hits, confirmation, selectivity assay for TRPC4 potentiator project, HEK293 cells, membrane potential dye, duplicate (AID 434952;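 active means compound raising the membrane signal above positive-control mean plus 3 SD in both repeats, and a primary screen hit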). To be noted: HEK293 TRPC6, membrane potential dye fluorescence, at 10 µM, maximal acetylcholine added after compound; hits give high values.
In test [12] the target is Short transient receptor potential channel 4 (Mus musculus) (UniProt Q9QUQ5). The experiment in a line: calcium flux activators in TRPC4/5HT1a cells, counter-screen for TRPC4 activator project, cell-based, second counter screen, HEK293 TRPC4/5HT1a, Fluo-4 (AID 434977;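 active means calcium signal rise above buffer-control mean plus 5 SD in both duplicates, and also a hit in the primary screen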;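 on activation: plate controls were assay buffer for no effect and maximal serotonin response for full effect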). Conditions: Fluo-4 calcium flux, at 10 µM; hits give high values.
The nature of test [13]: calcium flux inhibitors in TRPC4/5HT1a cells, confirmation, counter-screen for TRPC4 inhibitor project, cell-based, second counter screen, HEK293 TRPC4/5HT1a, Fluo-4 (AID 434978;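 active means primary screen active whose calcium signal fell more than 3 SD beyond the full-serotonin control mean in both duplicate plates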;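 further: serotonin given first at submaximal then at maximal dose after compound preincubation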). To be noted: Fluo-4 calcium flux, at 10 µM, serotonin added to trigger calcium flux; hits give high values.
The test system of test [14] is TRPC4 (mouse), co-expressed with 5HT1a in HEK293. The experiment in a line: calcium flux potentiators in TRPC4/5HT1a cells, confirmation, counter-screen for TRPC4 potentiator project, cell-based, second counter screen, HEK293 TRPC4/5HT1a, Fluo-4 (AID 434979). To be noted: Fluo-4 calcium flux, at 10 µM, serotonin added at its EC20 dose; hits give high values.
The nature of test [15]: calcium flux activation in mu-opioid HEK293 cells, confirmation, counter-screen for TRPC4 activator project, cell-based, HEK293 mu-opioid receptor line (AID 449723;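 active means hit in primary screen, with calcium signal over 5 SD above buffer well mean in both duplicates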;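 further: counter screen cells carry the mu-opioid receptor alone and lack TRPC4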). To be noted: Fluo-4 calcium fluorescence, at 10 µM; hits give high values.
A short description of test [16]: calcium flux enhancement in mu-opioid HEK293 cells, confirmation, counter-screen for TRPC4 allosteric potentiator project, cell-based, HEK293 mu-opioid receptor line (AID 449724;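 active means calcium signal rise more than 3 SD above the low-dose agonist control mean, in both duplicate plates and the primary screen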;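 further: HEK293 cells carrying mu-opioid receptor only with no TRPC4 channel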). Conditions: Fluo-4 calcium flux, at 10 µM, compound added before EC20 DAMGO stimulus; hits give high values.

For part of these data: Entries with a potency or affinity are not part of this list. Activity calls are given as the source filed them.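 How the source made its calls, unless noted: active means signal rise over 3 SD above mean of control wells given weak agonist, in both repeats and first screen; inactive means the rest.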

Short transient receptor potential channel 6 (Mus musculus), sequence (Q61143 whole entry, looked up): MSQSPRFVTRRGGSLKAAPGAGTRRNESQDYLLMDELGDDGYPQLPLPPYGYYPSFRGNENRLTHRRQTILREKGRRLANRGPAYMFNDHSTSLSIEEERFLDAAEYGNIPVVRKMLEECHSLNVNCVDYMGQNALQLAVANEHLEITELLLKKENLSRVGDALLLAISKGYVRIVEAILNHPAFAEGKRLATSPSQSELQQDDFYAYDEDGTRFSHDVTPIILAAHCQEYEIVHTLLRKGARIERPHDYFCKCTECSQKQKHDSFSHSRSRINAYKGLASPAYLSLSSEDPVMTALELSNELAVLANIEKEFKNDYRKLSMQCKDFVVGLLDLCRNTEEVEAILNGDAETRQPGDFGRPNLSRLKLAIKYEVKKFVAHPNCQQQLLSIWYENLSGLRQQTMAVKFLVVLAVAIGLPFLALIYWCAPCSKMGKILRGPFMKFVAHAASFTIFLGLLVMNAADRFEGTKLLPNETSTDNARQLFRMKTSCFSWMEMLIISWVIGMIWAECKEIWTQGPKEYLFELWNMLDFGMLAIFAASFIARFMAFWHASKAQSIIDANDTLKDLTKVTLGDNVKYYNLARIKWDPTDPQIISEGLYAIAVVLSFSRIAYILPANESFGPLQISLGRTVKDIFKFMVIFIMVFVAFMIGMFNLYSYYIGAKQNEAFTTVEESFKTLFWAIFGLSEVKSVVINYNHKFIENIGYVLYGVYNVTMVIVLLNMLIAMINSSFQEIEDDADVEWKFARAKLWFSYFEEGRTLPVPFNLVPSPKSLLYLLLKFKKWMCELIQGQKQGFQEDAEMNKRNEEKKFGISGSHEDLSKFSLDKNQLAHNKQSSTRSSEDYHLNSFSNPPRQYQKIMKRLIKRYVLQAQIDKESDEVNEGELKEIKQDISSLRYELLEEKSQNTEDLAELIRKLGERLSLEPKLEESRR
Short transient receptor potential channel 4 (Mus musculus), sequence (Q9QUQ5 whole entry, looked up): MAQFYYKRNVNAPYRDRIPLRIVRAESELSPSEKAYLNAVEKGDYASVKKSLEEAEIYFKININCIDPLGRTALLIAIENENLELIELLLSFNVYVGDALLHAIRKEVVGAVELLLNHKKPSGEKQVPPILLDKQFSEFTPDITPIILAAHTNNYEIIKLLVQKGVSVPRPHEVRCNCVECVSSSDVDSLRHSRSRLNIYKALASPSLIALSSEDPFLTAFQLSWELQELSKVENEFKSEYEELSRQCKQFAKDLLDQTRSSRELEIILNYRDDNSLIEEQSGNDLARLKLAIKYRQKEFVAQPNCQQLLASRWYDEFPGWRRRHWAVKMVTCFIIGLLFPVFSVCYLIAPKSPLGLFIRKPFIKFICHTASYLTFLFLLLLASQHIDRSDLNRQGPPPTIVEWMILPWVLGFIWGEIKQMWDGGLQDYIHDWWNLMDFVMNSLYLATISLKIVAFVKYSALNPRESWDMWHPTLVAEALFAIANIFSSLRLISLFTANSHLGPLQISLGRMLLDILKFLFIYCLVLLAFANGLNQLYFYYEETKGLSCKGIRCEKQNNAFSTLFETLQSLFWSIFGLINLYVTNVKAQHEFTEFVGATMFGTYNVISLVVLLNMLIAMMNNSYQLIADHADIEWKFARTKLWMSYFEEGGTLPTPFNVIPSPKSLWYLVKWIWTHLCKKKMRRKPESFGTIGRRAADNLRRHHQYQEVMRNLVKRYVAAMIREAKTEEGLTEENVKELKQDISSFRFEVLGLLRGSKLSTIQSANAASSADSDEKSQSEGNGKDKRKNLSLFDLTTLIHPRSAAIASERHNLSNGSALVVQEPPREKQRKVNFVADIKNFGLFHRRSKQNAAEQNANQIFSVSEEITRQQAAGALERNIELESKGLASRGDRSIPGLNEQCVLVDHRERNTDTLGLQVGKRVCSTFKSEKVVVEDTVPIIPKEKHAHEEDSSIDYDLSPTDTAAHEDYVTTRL

`CCCN(CCC)CCCNC(=O)CNC(=O)c1nn(-c2ccc(OC)cc2)c(=O)c2ccccc12`: the activation in [1] is 65% (active); in [12], 24.9% (active). The result in [2], in test [3], in test [4], in test [5], in test [6] and in test [7] was inactive. Also, the outcome in [8], in test [9], in test [10], in test [11], in [13] and in test [14] was inactive. Moreover, the outcome in test [15] and in test [16] was inactive.
As for `COc1ccc(C(CNc2ncnc3sc(C)c(C)c23)N(C)C)cc1` (stereo not given), the activation is 227% (active) in test [1] and 113% (active) in test [2]. Besides, the result in [3], in test [4], in [5], in test [6], in test [7] and in [8] was inactive. The result in test [9], in test [10], in test [11], in test [12], in [13] and in test [14] was inactive. The outcome in test [15] and in [16] was inactive.
On to `Cc1sc2ncnc(NCC(c3ccco3)N(C)C)c2c1C` (stereo not given), for which the activation in test [1] is 202% (active); in [2], 116% (active); in [12], 91.1% (active). Moreover, the result in test [3], in test [4], in test [5], in test [6], in test [7] and in test [8] was inactive. For the same molecule, the result in [9], in test [10], in test [11], in test [13], in [14] and in test [15] was inactive. Also, in test [16], the result was inactive.
Take `NC(N)=NN=C1CCCCCCCCCCC1`: the activation in test [1] was 95% (active); in [10], 32.5% (active); in [12], 32.2% (active); in [15], 24.9% (active). For the same molecule, the outcome in [2], in [3], in test [4], in test [5], in test [6] and in test [7] was inactive. Also, the outcome in test [8], in test [9], in test [11], in test [13], in test [14] and in test [16] was inactive.
In the case of `O=C1c2ccccc2S(=O)(=O)c2cc(C(=O)N(c3ccccn3)c3ccccn3)ccc21`, the activation was 107% (active) in [1], 99.8% (active) in [12] and 25.6% (active) in test [15]. The result in test [2], in [3], in test [4], in test [5], in [6] and in test [7] was inactive. Also, the result in test [8], in test [9], in test [10], in [11], in test [13] and in [14] was inactive. In test [16], the outcome was inactive.
Regarding `Cc1noc(C)c1CCC(=O)NC1CCCN(Cc2ccc(CC(C)C)cc2)C1` (stereo not given), the activation in test [1] is 75% (active); in test [10] it was 46% (active); in test [12] it was 20.6% (active). For the same molecule, the result in test [2], in test [3], in test [4], in test [5], in test [6] and in [7] was inactive. For the same molecule, the result in test [8], in test [9], in test [11], in test [13], in test [14] and in test [15] was inactive. Besides, the outcome in [16] was inactive.
As to `CCOc1ccc(S(=O)(=O)Nc2cccc(C(=O)NCC(c3ccccc3)N(C)C)c2)cc1` (stereo not given), the activation in test [1] is 255% (active); in test [10], 43% (active). The result in test [2], in test [3], in [4], in [5], in test [6] and in test [7] was inactive. The result in test [8], in test [9], in test [11], in [12], in test [13] and in [14] was inactive. The result in test [15] and in test [16] was inactive.
With `CC(=O)c1c(C)nn(CC(=O)NC2CCCN(Cc3ccc(CC(C)C)cc3)C2)c1C` (stereo not given), the activation in [1] was 122% (active); in test [10] it was 34.5% (active); in test [12], 50.2% (active). Further, the result in test [2], in [3], in [4], in test [5], in [6] and in test [7] was inactive. For the same molecule, the outcome in test [8], in [9], in test [11], in test [13], in [14] and in test [15] was inactive. In addition, the outcome in test [16] was inactive.
As for `CCOC(=O)C1(Cc2cccc(F)c2)CCN(Cc2cnn(CC)c2C)CC1`, the activation in test [1] was 100% (active); in test [2], 94% (active); in [10] it was 64% (active). For the same molecule, the result in test [3], in [4], in [5], in [6], in [7] and in [8] was inactive. Further, the result in [9], in test [11], in test [12], in [13], in test [14] and in test [15] was inactive. The result in test [16] was inactive.
Turning to `CCCN1CCN(C(=O)Cn2c(=O)oc3cc(S(=O)(=O)NCc4ccccc4)ccc32)CC1`, the activation in [1] is 168% (active); in [12] it was 26.3% (active). Moreover, the outcome in test [2], in test [3], in test [4], in test [5], in test [6] and in test [7] was inactive. For the same molecule, the result in test [8], in [9], in [10], in [11], in [13] and in test [14] was inactive. Moreover, the result in test [15] and in test [16] was inactive.
For `CC(=O)c1ccc(S(=O)(=O)NCc2ccc(C(=O)NCC(c3ccccc3)N(C)C)cc2)cc1` (stereo not given), the activation was 127% (active) in test [1], 99% (active) in [2] and 33% (active) in test [10]. Also, the outcome in test [3], in test [4], in test [5], in [6], in test [7] and in test [8] was inactive. For the same molecule, the call in [9], in test [11], in [12], in test [13], in test [14] and in [15] was inactive. Moreover, the result in test [16] was inactive.
As to `COc1ccccc1/C=C/CN1CCCC(CCC(=O)NCc2ccc(F)c(F)c2)C1` (stereo not given), the activation in [1] was 92% (active); in test [2], 79% (active); in test [10] it was 43.5% (active); in test [12], 35.2% (active). Also, the outcome in test [3], in [4], in test [5], in [6], in test [7] and in test [8] was inactive. Also, the call in test [9], in test [11], in test [13], in test [14], in test [15] and in [16] was inactive.
As to `COc1ccc(/C=N/NC(=O)C2COc3ccccc3O2)cc1OC` (stereo not given), the activation in [1] was 114% (active); in test [2] it was 59% (active); in [10], 45% (active); in test [12] it was 52.1% (active). The result in test [3], in [4], in test [5], in test [6], in test [7] and in [8] was inactive. Further, the outcome in test [9], in test [11], in test [13], in test [14], in test [15] and in test [16] was inactive.
As to `Cn1c(=O)c2c(nc(CN3CCc4ccccc4C3)n2Cc2ccccc2F)n(C)c1=O`, the activation in test [1] is 221% (active). Also, the result in [2], in test [3], in [4], in test [5], in [6] and in test [7] was inactive. Further, the outcome in [8], in [9], in test [10], in test [11], in test [12] and in test [13] was inactive. Further, the outcome in test [14], in test [15] and in test [16] was inactive.
Take `CN(C)C(CNC(=O)Cc1ccc([N+](=O)[O-])cc1)c1ccccc1` (stereo not given): the values for the activation in test [1] and in test [2] were 161% (active) and 124% (active), respectively. The result in test [3], in test [4], in test [5], in test [6], in test [7] and in test [8] was inactive. The call in test [9], in test [10], in test [11], in test [12], in test [13] and in test [14] was inactive. Also, the outcome in test [15] and in test [16] was inactive.

These data come from PubChem BioAssay.
